Experimental data from PubChem BioAssay AID1671463 (Sanford-Burnham Center for Chemical Genomics, 2021).
Out of some 370,000 compounds screened, about 520 (0.14%) were called active. For the sample, actives were picked, then their nearest neighbours and some compounds at random. Values without a mark were called inactive. Cut-off read from the data, not from the text of the source: active = activation above about 40%; inactive = the rest.

Each molecule was assayed against Atrial natriuretic peptide receptor 1 (Homo sapiens) (UniProt P16066) (assay: GC-A stimulated cGMP production enhancers – HEK293 GC-A cells, cGMP TR-FRET, EC30 ANP, primary screen (AID 1671463)). Details: at 10 µM, hits give high values, 0% at EC30 ANP, 100% saturating ANP.
Atrial natriuretic peptide receptor 1 (Homo sapiens), sequence (P16066 whole entry, looked up): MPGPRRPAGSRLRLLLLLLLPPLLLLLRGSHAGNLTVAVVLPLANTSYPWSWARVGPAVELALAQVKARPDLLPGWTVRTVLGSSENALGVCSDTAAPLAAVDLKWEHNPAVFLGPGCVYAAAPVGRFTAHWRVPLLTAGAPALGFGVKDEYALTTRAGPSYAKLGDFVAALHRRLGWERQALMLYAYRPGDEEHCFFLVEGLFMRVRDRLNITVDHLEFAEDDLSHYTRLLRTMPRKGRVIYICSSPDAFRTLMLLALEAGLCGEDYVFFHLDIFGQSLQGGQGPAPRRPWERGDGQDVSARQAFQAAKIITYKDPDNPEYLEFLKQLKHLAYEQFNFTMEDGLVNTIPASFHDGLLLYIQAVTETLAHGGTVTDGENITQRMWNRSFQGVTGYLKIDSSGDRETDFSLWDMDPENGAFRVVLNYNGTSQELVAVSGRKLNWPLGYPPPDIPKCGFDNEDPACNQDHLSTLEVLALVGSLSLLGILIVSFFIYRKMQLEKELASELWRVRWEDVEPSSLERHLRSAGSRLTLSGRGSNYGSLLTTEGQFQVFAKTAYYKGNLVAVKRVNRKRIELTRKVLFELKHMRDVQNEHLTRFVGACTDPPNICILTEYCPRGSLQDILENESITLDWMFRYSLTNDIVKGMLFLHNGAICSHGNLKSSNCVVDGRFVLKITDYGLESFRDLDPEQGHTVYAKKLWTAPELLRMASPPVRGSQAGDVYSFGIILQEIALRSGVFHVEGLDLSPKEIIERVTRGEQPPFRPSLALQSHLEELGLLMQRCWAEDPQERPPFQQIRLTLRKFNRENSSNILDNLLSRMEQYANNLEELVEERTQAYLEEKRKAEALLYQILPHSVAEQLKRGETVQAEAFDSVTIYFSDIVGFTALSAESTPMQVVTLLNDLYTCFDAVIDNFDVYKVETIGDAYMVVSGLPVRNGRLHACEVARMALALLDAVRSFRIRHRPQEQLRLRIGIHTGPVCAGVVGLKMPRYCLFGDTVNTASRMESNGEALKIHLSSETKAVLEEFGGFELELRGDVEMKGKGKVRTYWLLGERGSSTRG
In the case of `O=C(c1ccc(CS(=O)Cc2ccccc2Cl)o1)N1CCN(c2ccccc2)CC1` (stereo unspecified), the activation is reported as -8.64%.
In the case of `CC(=O)OCCN1CCCC12CCC(c1ccccc1)CC2` (stereo unspecified), the activation is reported as 4.33%.
For `CCn1nc(C(=O)NNC(=O)C2CSC3(C)CCC(=O)N23)c2ccccc2c1=O` (stereo unspecified), the activation was -1.32%.
`Cc1ccc(C(c2nnnn2CS(=O)(=O)c2ccc(C)cc2)N2CCC(C)CC2)cc1` (stereo unspecified) gave an activation of -0.04%.
Molecule `Fc1ccc(Nc2nnns2)cc1` has an activation of 3.58%.
For `C[C@@H](Nc1nc(-c2ccccc2)nc2c1oc1ccccc12)C(=O)O`, the activation was -3.4%.
For `O=S(=O)(c1ccc(-c2ccccc2)cc1)N1CCCC1`, the activation was 0.74%.
In the case of `CC(NC(=O)COc1ccc(-c2ccccc2)cc1)C1CCCO1` (stereo unspecified), the activation is reported as 3.26%.
`O=C1CCC(=O)N1CCOP1(=O)COc2ccccc2OC1` gave an activation of 1.8%.
With `Cc1ccc(S(=O)(=O)N2C[C@@H]3CCCC[C@@H]3[C@@H](C)[C@H]2c2cn(Cc3ccccc3)c3ccc(F)cc23)cc1` the activation was 3.1%.
`CCN(CC)C(CNC(=O)CSc1nnnn1-c1cccc(F)c1)c1ccco1` (stereo unspecified) gave an activation of 2.86%.
`Cc1ccc(NS(=O)(=O)c2ccc(-c3coc(C)n3)cc2)c(C)c1` gave an activation of 4.2%.
With `O=C(/C=C/Sc1ncn[nH]1)c1ccc(Cl)cc1` the activation was 64.8% (active).
For `CC(C)c1cc(C(=O)O)on1`, the activation was -0.6%.
With `CN1C[C@]2(C=C3CCCCC3n3c(=O)n(-c4ccccc4)c(=O)n32)N=C1NC(=O)c1ccccc1` (stereo partly specified) the activation was -1.71%.
With `O=C(c1ccc(F)c(S(=O)(=O)N2CCOCC2)c1)N(CCc1ccccc1)Cc1ccccc1` the activation was -3.51%.
With `CCC(=O)Nc1ccc(Nc2nc(Cl)nc(Nc3ccc(NC(=O)CC)cc3)n2)cc1` the activation was 41.8% (active).
`Cc1cc(NC(=O)CCC(=O)N(CC(=O)NCC2CCCO2)c2ccccc2)no1` (stereo unspecified) gave an activation of -2.42%.
`CCCCOc1ccc(NC(=O)[C@@H]2CCCN2C(=O)C2CCN(S(=O)(=O)c3ccc(C)cc3)CC2)cc1` was tested, and the activation was 2.31%.
With `O=C(Nc1cccc(Br)c1)C1CC(=O)N(C2CCCC2)C1` (stereo unspecified) the activation was 0.08%.
`O=c1c2ccccc2c(-c2ccc(Br)cc2)nn1Cc1ccccc1` was tested, and the activation was 1.66%.
Work on `O=C(NCCCN1CCCCCC1)c1ccc(N2CCCC2=O)cc1` yielded an activation of -0.43%.
For `Cn1nc(C(F)(F)F)cc1-c1ccc(/C=C(\C#N)C(=O)c2cccc(C(F)(F)F)c2)s1`, the activation was 25.6%.
For `C/C(Cl)=C\Cn1c(Nc2cccc(C)c2)nc2c1c(=O)n(C)c(=O)n2C`, the activation was 51.1% (active).
Work on `COCCCNC(NC(=O)c1ccc(OC)cc1)C(Cl)(Cl)Cl` (stereo unspecified) yielded an activation of -6.96%.
`CCc1ccc(Oc2coc3cc(O)ccc3c2=O)cc1` showed an activation of 9.73%.
With `C=CCOc1ccc(Cl)cc1CNCCCN1CCOCC1` the activation was -6.85%.
`NC(=O)C1=C[C@H](c2csc3ccccc23)C[C@H](OCc2ccc(CO)cc2)O1` gave an activation of -0.65%.
`CC(C)COC(=O)n1c(=O)oc2ccc(S(=O)(=O)N3CCCCC3)cc21` gave an activation of 0.62%.
Work on `CC(NC(=O)CCCC1CCCCC1)c1ccc(S(N)(=O)=O)cc1` (stereo unspecified) yielded an activation of -4.53%.
For `Cc1nc(Cl)c2oc3ccccc3c2n1`, the activation was 41.1% (active).
`COc1ccnc2c1c(=O)n(Cc1cccc(F)c1)c(=O)n2C` showed an activation of 8.86%.
`Cc1ccc(N2C(=O)C3C4C=CC(CC4)C3C2=O)cc1Cl` (stereo unspecified) was tested, and the activation was 2.95%.
Molecule `O=C(Cn1nnc(-c2ccc3c(c2)OCO3)n1)NCc1ccco1` has an activation of -5.64%.
In the case of `CC#CC[N+](C)(C)CCCCCC`, the activation is reported as 1.8%.
In the case of `CC1CN/C(=C\C(=O)c2ccc(Br)cc2)C(=O)N1` (stereo unspecified), the activation is reported as 45.4% (active).
Molecule `C=C1CCN([C@H](C(=O)NCc2cc(OC)c(OC)c(OC)c2)C(C)C)S(=O)(=O)c2ccccc21` has an activation of 4.37%.
`COc1ccc(CCNC(=O)COc2ccc3c(c2)OCO3)cc1` was tested, and the activation was -3.12%.
For `Nc1ccc(N=Nc2ccccc2Cl)c(N)n1`, the activation was 38.8%.
In the case of `CCOc1ccc(Oc2c(Cl)cnn(-c3ccc(C)cc3)c2=O)cc1`, the activation is reported as 4.6%.
For `COc1cc(CNc2ncn[nH]2)ccc1OCc1ccccc1C`, the activation was 0.42%.
For `CN(C)CCN=c1cc(-c2ccccc2)oc2ccc(Cl)cc12`, the activation was 1.39%.
`Cn1c(=O)c2c(nc(N/N=C/c3cccs3)n2Cc2ccc(Br)cc2)n(C)c1=O` showed an activation of 18.6%.
In the case of `Cn1c2ccccc2c2cc(/C=C(\NC(=O)c3ccccc3)C(=O)NCC(=O)O)ccc21`, the activation is reported as 1.03%.
In the case of `O=C(COC(=O)CSc1nnc(-c2ccc(Cl)cc2)o1)Nc1cc(Cl)cc(Cl)c1`, the activation is reported as 60.5% (active).
For `O=C(NCCc1ccccc1)c1c[nH]c2ccc(F)cc2c1=O`, the activation was 1.93%.
`Cc1cc(C)c(C#N)c(SCS(=O)c2ccc(C(C)(C)C)cc2)n1` (stereo unspecified) was tested, and the activation was 4.18%.
`CN(C)/C(=N\OC(=O)c1ccccc1)c1nonc1N` was tested, and the activation was -2.63%.
For `COc1ccccc1-n1nnnc1S(=O)(=O)Cc1ccc(Cl)cc1`, the activation was 0.71%.
`COC(=O)Cc1ccc(OC(=O)C2CCN(S(=O)(=O)c3ccc(OC)c(OC)c3)CC2)cc1` gave an activation of 3.18%.
Work on `Fc1ccc2c(c1)C(c1cccnc1)=NNC(c1cccs1)=N2` yielded an activation of -28.1%.
Molecule `O=C(Nc1cc(S(=O)(=O)N2CCOCC2)ccc1OCC(F)(F)F)c1ccc(N2CCCC2=O)cc1` has an activation of -0.92%.
Molecule `CC1(C)CC(N(Cc2ccccc2)C(=O)Cc2ccccc2)CCO1` (stereo unspecified) has an activation of -16.2%.
`COc1ccc(C#CCNCc2ccc(OC)cc2OC)cc1` gave an activation of -0.15%.
Work on `CC(=O)Nc1cc(-c2ccccc2N(C)C)cn2c(-c3ccc(F)c(Cl)c3)cnc12` yielded an activation of 3.6%.
Work on `CCOc1ccc(S(=O)(=O)N2CCC(c3ccccc3)CC2)cc1C(=O)O` yielded an activation of 0.54%.
For `O=C1C=CC(=O)N1c1ccc(N2CCCCC2)cc1`, the activation was 50.5% (active).
In the case of `C=CCN1C(=O)[C@@H](CC(=O)NCCCCc2ccccc2)[C@]2(C(=O)OCC)CCCCC/C=C/12`, the activation is reported as 3.65%.
Work on `O=C(NCCCO)/C(=C\C=C\c1ccccc1)NC(=O)c1ccccc1Cl` yielded an activation of 1.06%.
With `CS(=O)(=O)c1ccc2nc(NC(=O)c3ccc(N4CCCC4=O)cc3)sc2c1` the activation was 62.2% (active).
In the case of `O=C(CSc1nnc(-c2ccncc2)o1)NCc1ccc(Cl)cc1`, the activation is reported as -2.38%.
